High-throughput results as filed in PubChem BioAssay.
Rows were chosen to be rich in hits. Some 2% of all compounds tested hit in one or more screens of this group.
PKD1 inh: inhibitors of human PKD1 kinase, biochemical, fluorescence polarization; Serine/threonine-protein kinase D1 (Homo sapiens), Q15139; PKD1 kinase fluorescence polarization assay; inhibition, % (test concentration not listed); 200,000 compounds, 0.056% hits; in the data active = inhibition above about 50%
HMGR II inh: inhibitors of E. faecalis class II HMGR, primary screen, biochemical, Enterococcus faecalis. HMG-CoA reductase (Enterococcus faecalis, mvaE). purified E. faecalis HMGR, NADPH absorbance 340 nm kinetic. inhibition, % at 10 µM. 190,000 compounds, 0.41% hits;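 active = inhibition above a set limit, the median over all tested compounds plus 3 SD, cut at about 9.5% in these data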;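 note: enzyme runs in reverse so mevalonate oxidation gives rising NADPH absorbance; 0% = complete reaction with DMSO and 100% = background rate lacking mevalonate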
Hsp70 activator: Hsp70 transcriptional activators, primary screen, cell-based, HeLa, Hsp70 promoter luciferase, luminescence, 10 µM | AID 1203, 2008 | 200,000 compounds, 0.04% hits | HeLa Hsp70 promoter luciferase reporter; scaled: vehicle 0, proteasome-inhibitor control 100% | activation, % at 10 µM;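 active = activation above the mean across all tested compounds plus 3 SD, cutoff set per campaign, cut at about 5.5% in these data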;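 note: 100% = MG132 at 30 µM as the positive control and 0% = DMSO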
Wee1 stabilizer: Wee1 degradation inhibitors, primary screen, cell-based, HeLa, Wee1K328M-luciferase, luminescence | Wee1-like protein kinase (Homo sapiens), P30291 | HeLa Luc-Wee1K328M stability; 100% = proteasome inhibitor MG132 effect | reporter increase, % at 5 µM | 220,000 compounds, 1.2% hits | AID 1321, 2008;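 active = activation above the mean of all tested compounds plus 3 SD, set per screening run, cut at about 8.8% in these data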;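 note: cells exposed to compound for 20 h before luminescence read; 0% = DMSO alone and 100% = MG132 at 30 µM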
Arbovirus inh: antivirals against arbovirus infection, primary screen, cell-based, full library, 10K replicate subset | arbovirus infection cell-based antiviral screen | inhibition, % at 10 µM | 200,000 compounds, 0.37% hits; in the data active = inhibition above about 30%
An asterisk follows results filed as active; / = no result given.

SMILES	PKD1 inh	HMGR II inh	Hsp70 activator	Wee1 stabilizer	Arbovirus inh
O=C(c1ccc(F)cc1)N(C(=O)c1ccc(F)cc1)c1ncccn1	0	-8	0	2	12
O=S(=O)(c1ccccc1)N1CC=C(c2ccccc2)CC1	-2	-8	0	-1	-3
CCN(CC)S(=O)(=O)c1ccc2nc(NC(=O)c3ccco3)sc2c1	-1	-3	0	9.6*	-8
CCS(=O)(=O)N1Cc2ccccc2CC1C(=O)Nc1cccc(C)c1 (configuration not stated)	-2	-8	0	9.9*	-3
COc1cc(Cn2c(=O)oc3ccc(C)cc32)ccc1OC(C)C	-6	14*	0	0	8
COCCn1c(-c2ccc(Cl)cc2)cnc1SCC(=O)NCc1cccs1	1	-3	0	-2	58*
O=C1Nc2ccccc2N(O)N1c1ccc(S(=O)(=O)N2CCCCCC2)cc1	-3	7	0	9.7*	-2
O=C(Nc1nccs1)c1ccc(CSc2nnnn2-c2ccccc2)cc1	-8	11*	0	4	-21
CCC1CCCCN1C(=O)c1cccc(S(=O)(=O)Nc2cc(C(F)(F)F)ccc2Cl)c1 (configuration not stated)	11	-4	0	4	8
O=S(=O)(CC(O)CS(=O)(=O)c1ccc(Cl)cc1)c1ccccc1 (configuration not stated)	/	/	/	-2	/
Nc1ncc(Br)cc1Br	7	1	0	-1	4
COC(=O)c1ccc(COc2ncnc3sccc23)cc1	2	1	0	1	-12
C=C(C)Cn1c(CCn2c3ccccc3c3ccccc32)n[nH]c1=S	-10	-3	0	-3	10
CC(=O)C1=C(O)C(=O)N(c2ccc(Br)cn2)C1c1ccc(Br)cc1 (configuration not stated)	/	/	/	10*	/
Cc1[nH][nH]c(=O)c1C(c1ccc(-c2ccc(Cl)cc2Cl)o1)c1c(C)[nH][nH]c1=O	0	10*	1	0	8
CC(C)C(=O)Nc1nnc(Cc2c[nH]c3ccccc23)s1	/	/	/	2	/
Cc1ccc2nc(C)c(C(=O)NN=C3CCCCCC3)n2c1	1	5	0	4	-7
O=[N+]([O-])c1ccccc1Oc1ccc(C(F)(F)F)cn1	-9	-1	0	-2	1
Cc1noc(C)c1COc1cccc(C(=O)OCC(=O)N2CC(=O)Nc3ccccc32)c1	-2	0	0	18*	-22
COCCn1c(-c2ccccc2Cl)nc2c(c(=O)c3ccccc3n2C)c1=O	-9	-2	0	-1	31*
CCNC(=O)CN1C(=O)NC(CCc2ccccc2)C1=O (configuration not stated)	-6	0	0	2	-1
COc1cc(/C=C2\C(=O)N(c3ccc(NC(C)=O)cc3)N=C2c2ccccc2)ccc1O	2	4	0	0	-7
CC(C)c1ccc2[nH]c(O)c(N=NC(=O)c3cccc(S(=O)(=O)Nc4cccc(Cl)c4)c3)c2c1	/	/	/	11*	/
CC1CN(c2ccc(NC(=S)NNCCC#N)cc2)CC(C)O1 (configuration not stated)	/	/	/	-3	/
CC(=O)c1ccc(NC(=O)c2noc3c2CCCCC3)cc1	3	4	0	7	-1
SMILES	PKD1 inh	HMGR II inh	Hsp70 activator	Wee1 stabilizer	Arbovirus inh
COC(=O)c1ccc(NC(=S)NNC(=O)CC(C)C)cc1	-9	-2	0	10*	-8
NC(=O)c1ccccc1NC(=O)NC1CCCCC1	-9	0	0	11*	0
COc1ccc(S(=O)(=O)N2CCCN(CC(=O)Nc3ccc4c(c3)OCO4)CC2)cc1	-9	-7	0	1	-2
O=c1[nH]oc2cc(Cl)ccc12	/	/	/	-1	/
O=c1c2sc(-c3ccccc3)cc2nc2n1CCCCC2	/	/	/	9.9*	/
CCN(CC)S(=O)(=O)c1cc(C(=O)Nc2ccncc2)ccc1Cl	14	0	0	2	11
CCN(CCO)c1ncnc2c1sc1nc(CC(C)C)c3c(c12)CC(C)(C)OC3	-2	9.7*	0	2	-7
Cc1cc(C)nc(N/N=C/c2sccc2C)n1	-1	-4	0	3	8
CCOC(=O)c1sc(Nc2nc(OC)cc(OC)n2)nc1C	-3	4	0	6	-3
CC(NC(=O)COC(=O)c1ccc([N+](=O)[O-])s1)c1ccccc1 (configuration not stated)	2	-9	0	8.9*	-4
Cc1cccn2c(CNCCCn3ncc4ccccc43)c(C(=O)N3CCCCC3)nc12	-4	-8	0	10*	6
C/C(=N\NC(=S)NC1CCCCC1)c1ccccc1	2	3	0	-1	-5
COc1ccc(C(=O)NN/C(C)=C/C(=O)C(F)(F)C(F)(F)C(F)(F)F)cc1	1	-3	0	0	85*
CCCCNC(=O)NS(=O)(=O)c1ccc(NC(=O)C(NC(N)=O)C(C)CC)cc1 (configuration not stated)	/	/	/	1	/
S=C(c1ccc(-c2ccc(Br)cc2)o1)N1CCOCC1	/	/	/	10*	/
CC(C)Cc1nn2c(N)c(/C=C3\C=Nc4ccccc43)c(=O)nc2s1	-3	-1	0	0	37*
COc1ccc(-c2c(N)n[nH]c2C)cc1OC	-10	15*	0	0	-2
Cc1ccc(NC(=O)C(Cc2ccccc2)n2cccc2)cc1 (configuration not stated)	/	/	/	-1	/
COc1ccc(/C=C/C(=O)c2ccc3c(c2)OCO3)c(OC)c1	-3	0	0	29*	6
Cc1c(C(=O)N2CCc3ccccc32)cnn1C	10	11*	0	5	7
CC(=O)Nc1ccc2c(c1)OCCO2	-9	16*	0	0	8
N#Cc1c(C(F)(F)F)cc(-c2ccc(Cl)cc2)[nH]c1=O	-7	-6	0	-1	43*
O=C(Nc1nnc(C23CC4CC(CC(C4)C2)C3)s1)c1ccco1	-6	2	0	9.4*	-6
